What all share (assay): DAPPL (digital affinity profiling via proximity ligation, sequencing); 10 mM Tris-HCl pH 7.5, 50 mM NaCl, 1 mM DTT, 4% glycerol, room temperature, 30 min; GST-TFs on glutathione beads, 16-mer random dsDNA library, 0.1% formaldehyde crosslink after washing; high values mean tight binding
What all share (details): protein: recombinant; tags: N-terminal GST; dsDNA, one strand shown

Assay [1] deals with T1, FLI1 (Homo sapiens, UniProt Q01543 1-452).
T1 sequence: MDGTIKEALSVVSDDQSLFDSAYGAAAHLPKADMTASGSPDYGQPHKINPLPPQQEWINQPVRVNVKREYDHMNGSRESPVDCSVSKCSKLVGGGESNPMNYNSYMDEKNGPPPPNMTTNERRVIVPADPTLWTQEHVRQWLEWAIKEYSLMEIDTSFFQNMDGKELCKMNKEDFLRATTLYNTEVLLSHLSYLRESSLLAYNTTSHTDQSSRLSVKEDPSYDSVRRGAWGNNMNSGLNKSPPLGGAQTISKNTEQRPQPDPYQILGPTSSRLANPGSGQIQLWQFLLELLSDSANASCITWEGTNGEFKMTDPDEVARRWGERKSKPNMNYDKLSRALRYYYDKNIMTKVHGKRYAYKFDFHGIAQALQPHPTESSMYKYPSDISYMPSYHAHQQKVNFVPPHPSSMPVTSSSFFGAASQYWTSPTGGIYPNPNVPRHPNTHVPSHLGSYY
In short, it runs like this:
(§1)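 Human transcription factors fused to GST were expressed in yeast, captured on glutathione beads, given DNA barcodes and pooled with a GST-only negative control. Pools were incubated with 200 nmole of a 16-mer random double-stranded DNA library in Tris/NaCl/DTT/glycerol buffer at room temperature for 30 min. They were then washed, crosslinked with 0.1% formaldehyde, proximity-ligated (BsaI/T4 ligase, 1 h, 37 °C), PCR-amplified and sequenced on an Illumina NextSeq500. Binding signal is each 6-mer's read frequency for a factor divided by its frequency for the GST control.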

The target of assay [2] is T2, ELK1 (Homo sapiens, UniProt P19419 1-428).
T2 sequence: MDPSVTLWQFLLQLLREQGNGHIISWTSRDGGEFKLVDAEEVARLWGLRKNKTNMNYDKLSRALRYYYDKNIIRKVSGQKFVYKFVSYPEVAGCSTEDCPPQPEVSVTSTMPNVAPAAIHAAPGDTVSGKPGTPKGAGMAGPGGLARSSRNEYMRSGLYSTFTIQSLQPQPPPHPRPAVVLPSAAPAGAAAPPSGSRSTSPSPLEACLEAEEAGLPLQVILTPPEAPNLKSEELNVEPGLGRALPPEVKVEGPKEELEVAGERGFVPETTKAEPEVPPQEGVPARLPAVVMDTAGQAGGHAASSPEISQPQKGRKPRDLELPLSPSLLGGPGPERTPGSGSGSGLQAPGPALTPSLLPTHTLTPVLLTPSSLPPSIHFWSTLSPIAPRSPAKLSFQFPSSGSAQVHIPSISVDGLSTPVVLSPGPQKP
In short, it runs like this: as §1

Assay [3] concerns the target T3, GABPA (Homo sapiens, UniProt Q06546 1-454).
T3 sequence: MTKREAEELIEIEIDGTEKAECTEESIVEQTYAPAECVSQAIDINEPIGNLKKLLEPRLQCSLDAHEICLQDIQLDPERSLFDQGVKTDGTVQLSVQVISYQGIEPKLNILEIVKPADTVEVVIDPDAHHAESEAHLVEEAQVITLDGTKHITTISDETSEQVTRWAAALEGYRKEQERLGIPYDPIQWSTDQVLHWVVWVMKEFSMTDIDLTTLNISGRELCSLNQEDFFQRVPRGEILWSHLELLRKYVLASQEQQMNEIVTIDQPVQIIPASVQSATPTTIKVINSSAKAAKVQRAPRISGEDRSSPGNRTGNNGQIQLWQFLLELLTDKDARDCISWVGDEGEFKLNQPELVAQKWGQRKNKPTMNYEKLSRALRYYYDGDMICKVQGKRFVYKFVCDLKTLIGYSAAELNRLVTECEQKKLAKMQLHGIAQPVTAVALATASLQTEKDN
In short, it runs like this: as §1

In assay [4] the target is T4, ERG (Homo sapiens, UniProt P11308 1-479).
T4 sequence: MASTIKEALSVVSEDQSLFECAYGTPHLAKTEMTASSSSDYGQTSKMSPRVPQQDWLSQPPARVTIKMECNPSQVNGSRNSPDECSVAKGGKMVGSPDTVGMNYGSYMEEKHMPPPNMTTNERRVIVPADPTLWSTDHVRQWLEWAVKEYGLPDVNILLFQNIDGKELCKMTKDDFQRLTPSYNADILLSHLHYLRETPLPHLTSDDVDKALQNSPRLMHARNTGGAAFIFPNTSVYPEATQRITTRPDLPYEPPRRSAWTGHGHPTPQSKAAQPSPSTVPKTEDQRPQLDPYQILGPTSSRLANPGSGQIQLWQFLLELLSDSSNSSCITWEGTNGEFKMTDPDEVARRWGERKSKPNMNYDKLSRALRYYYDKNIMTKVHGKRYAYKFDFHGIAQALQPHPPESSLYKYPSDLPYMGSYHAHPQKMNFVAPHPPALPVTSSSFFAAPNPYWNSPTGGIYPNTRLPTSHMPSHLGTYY
In short, it runs like this:
as §1

The target in assay [5] is ELF1 (Homo sapiens, UniProt P32519 1-619). In short, it runs like this: as §1
ELF1, sequence (P32519 whole entry): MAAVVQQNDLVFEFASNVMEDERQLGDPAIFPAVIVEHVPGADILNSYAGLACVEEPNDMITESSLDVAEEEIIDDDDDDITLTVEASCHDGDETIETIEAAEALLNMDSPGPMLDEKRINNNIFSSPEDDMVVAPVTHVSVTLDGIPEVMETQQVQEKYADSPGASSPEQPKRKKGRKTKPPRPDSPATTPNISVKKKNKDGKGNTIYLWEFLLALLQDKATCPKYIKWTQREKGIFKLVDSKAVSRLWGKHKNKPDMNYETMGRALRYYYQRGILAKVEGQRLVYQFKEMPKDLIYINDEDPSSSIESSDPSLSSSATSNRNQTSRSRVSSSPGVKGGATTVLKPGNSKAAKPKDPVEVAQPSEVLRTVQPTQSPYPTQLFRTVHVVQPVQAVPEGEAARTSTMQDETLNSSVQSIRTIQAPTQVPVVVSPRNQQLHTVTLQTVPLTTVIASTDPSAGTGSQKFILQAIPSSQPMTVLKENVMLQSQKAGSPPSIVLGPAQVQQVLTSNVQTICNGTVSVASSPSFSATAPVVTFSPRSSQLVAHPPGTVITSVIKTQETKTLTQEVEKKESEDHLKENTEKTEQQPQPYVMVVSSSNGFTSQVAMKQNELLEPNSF
For assay [6], the target named is T5, EHF (Homo sapiens, UniProt Q9NZC4 1-300).
T5 sequence: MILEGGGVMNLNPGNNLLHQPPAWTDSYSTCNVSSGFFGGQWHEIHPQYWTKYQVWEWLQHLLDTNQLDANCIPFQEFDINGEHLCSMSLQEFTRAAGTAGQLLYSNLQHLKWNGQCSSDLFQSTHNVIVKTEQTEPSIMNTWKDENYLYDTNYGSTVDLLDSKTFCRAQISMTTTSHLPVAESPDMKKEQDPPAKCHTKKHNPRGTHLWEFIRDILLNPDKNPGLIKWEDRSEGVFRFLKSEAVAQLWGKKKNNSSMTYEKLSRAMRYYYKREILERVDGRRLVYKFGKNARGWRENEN
The method in brief:
as §1

Assay [7] has as its target SPI1 (Homo sapiens, UniProt P17947 1-270). The method in brief: as §1
The target of assay [8] is SPIB (Homo sapiens, UniProt Q01892 1-262). In short, it runs like this:
as §1

For assay [9], the target named is T6, ELK3 (Homo sapiens, UniProt P41970 1-407).
T6 sequence: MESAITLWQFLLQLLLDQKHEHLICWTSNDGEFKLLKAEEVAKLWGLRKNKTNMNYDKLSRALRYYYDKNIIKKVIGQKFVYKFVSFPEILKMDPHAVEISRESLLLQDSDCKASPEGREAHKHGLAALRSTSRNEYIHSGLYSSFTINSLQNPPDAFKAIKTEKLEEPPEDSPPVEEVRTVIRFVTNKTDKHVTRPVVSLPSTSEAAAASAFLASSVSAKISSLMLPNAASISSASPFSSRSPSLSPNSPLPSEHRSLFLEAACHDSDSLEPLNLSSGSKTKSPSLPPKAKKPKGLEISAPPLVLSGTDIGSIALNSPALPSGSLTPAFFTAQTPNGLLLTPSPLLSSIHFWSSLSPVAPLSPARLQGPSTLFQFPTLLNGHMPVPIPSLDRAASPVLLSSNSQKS
In short, it runs like this:
as §1

SPIB, sequence (Q01892 whole entry): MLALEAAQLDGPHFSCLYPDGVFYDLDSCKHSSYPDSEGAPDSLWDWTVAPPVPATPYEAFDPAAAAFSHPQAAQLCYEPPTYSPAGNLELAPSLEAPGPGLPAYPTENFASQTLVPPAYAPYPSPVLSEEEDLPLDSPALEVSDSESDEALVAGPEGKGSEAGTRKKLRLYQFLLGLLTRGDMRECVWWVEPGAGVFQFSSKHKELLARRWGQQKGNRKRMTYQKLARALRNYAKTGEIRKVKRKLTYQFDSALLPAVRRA

In the case of GATGCA, the binding signal in assay [1] is 1.15 fold enrichment (6-mer frequency, TF over GST control); in [2], 1.14 fold enrichment (6-mer frequency, TF over GST control); in [3], 1.18 fold enrichment (6-mer frequency, TF over GST control); in [4] it was 1.11 fold enrichment (6-mer frequency, TF over GST control); in [5], 1.06 fold enrichment (6-mer frequency, TF over GST control); in [6], 1.2 fold enrichment (6-mer frequency, TF over GST control). For the same sequence, the binding signal was 1.06 fold enrichment (6-mer frequency, TF over GST control) in [7]; 1.23 fold enrichment (6-mer frequency, TF over GST control) in assay [8]; 1.16 fold enrichment (6-mer frequency, TF over GST control) in assay [9].

As for GTTTTG, the binding signal in [1] was 1.19 fold enrichment (6-mer frequency, TF over GST control); in assay [2] it was 1.17 fold enrichment (6-mer frequency, TF over GST control); in assay [3], 1.2 fold enrichment (6-mer frequency, TF over GST control); in [4], 1.25 fold enrichment (6-mer frequency, TF over GST control); in assay [5] it was 1.23 fold enrichment (6-mer frequency, TF over GST control); in [6], 1.15 fold enrichment (6-mer frequency, TF over GST control). The binding signal in [7] was 1.2 fold enrichment (6-mer frequency, TF over GST control); in assay [8] it was 1.23 fold enrichment (6-mer frequency, TF over GST control); in [9] it was 1.11 fold enrichment (6-mer frequency, TF over GST control).

Take CCTCGT: the binding signal was 1.16 fold enrichment (6-mer frequency, TF over GST control) in [1]; 1.1 fold enrichment (6-mer frequency, TF over GST control) in assay [2]; 1.39 fold enrichment (6-mer frequency, TF over GST control) in assay [3]; 1.24 fold enrichment (6-mer frequency, TF over GST control) in assay [4]; 1.3 fold enrichment (6-mer frequency, TF over GST control) in assay [5]; 1.18 fold enrichment (6-mer frequency, TF over GST control) in [6]. In addition, the binding signal was 1.31 fold enrichment (6-mer frequency, TF over GST control) in assay [7]; 1.13 fold enrichment (6-mer frequency, TF over GST control) in assay [8]; 1.37 fold enrichment (6-mer frequency, TF over GST control) in assay [9].

Consider TATTGC, for which the binding signal in [1] is 1.39 fold enrichment (6-mer frequency, TF over GST control); in assay [2], 1.33 fold enrichment (6-mer frequency, TF over GST control); in assay [3], 1.44 fold enrichment (6-mer frequency, TF over GST control); in [4], 1.31 fold enrichment (6-mer frequency, TF over GST control); in [5], 1.41 fold enrichment (6-mer frequency, TF over GST control); in assay [6], 1.3 fold enrichment (6-mer frequency, TF over GST control). Moreover, the binding signal in [7] was 1.32 fold enrichment (6-mer frequency, TF over GST control); in [8], 1.37 fold enrichment (6-mer frequency, TF over GST control); in assay [9], 1.3 fold enrichment (6-mer frequency, TF over GST control).

Turning to CACTCT, the binding signal in assay [1] is 1.27 fold enrichment (6-mer frequency, TF over GST control); in assay [2] it was 1.25 fold enrichment (6-mer frequency, TF over GST control); in [3], 1.19 fold enrichment (6-mer frequency, TF over GST control); in [4], 1.24 fold enrichment (6-mer frequency, TF over GST control); in assay [5] it was 1.36 fold enrichment (6-mer frequency, TF over GST control); in [6], 1.38 fold enrichment (6-mer frequency, TF over GST control). The binding signal in [7] was 1.34 fold enrichment (6-mer frequency, TF over GST control); in assay [8] it was 1.23 fold enrichment (6-mer frequency, TF over GST control); in [9], 1.34 fold enrichment (6-mer frequency, TF over GST control).

Regarding CTTTCT, the binding signal in assay [1] was 1.6 fold enrichment (6-mer frequency, TF over GST control); in [2] it was 1.6 fold enrichment (6-mer frequency, TF over GST control); in [3] it was 1.5 fold enrichment (6-mer frequency, TF over GST control); in [4], 1.53 fold enrichment (6-mer frequency, TF over GST control); in [5], 1.55 fold enrichment (6-mer frequency, TF over GST control); in [6] it was 1.53 fold enrichment (6-mer frequency, TF over GST control). The binding signal was 1.67 fold enrichment (6-mer frequency, TF over GST control) in [7]; 1.48 fold enrichment (6-mer frequency, TF over GST control) in assay [8]; 1.65 fold enrichment (6-mer frequency, TF over GST control) in assay [9].

With CCCCAC, the binding signal was 1.19 fold enrichment (6-mer frequency, TF over GST control) in assay [1]; 1.24 fold enrichment (6-mer frequency, TF over GST control) in assay [2]; 1.19 fold enrichment (6-mer frequency, TF over GST control) in assay [3]; 1.2 fold enrichment (6-mer frequency, TF over GST control) in [4]; 1.24 fold enrichment (6-mer frequency, TF over GST control) in assay [5]; 1.34 fold enrichment (6-mer frequency, TF over GST control) in [6]. Also, the binding signal in [7] was 1.22 fold enrichment (6-mer frequency, TF over GST control); in assay [8] it was 1.25 fold enrichment (6-mer frequency, TF over GST control); in assay [9], 1.34 fold enrichment (6-mer frequency, TF over GST control).

In the case of ACTCTA, the binding signal in assay [1] is 1.42 fold enrichment (6-mer frequency, TF over GST control); in [2], 1.46 fold enrichment (6-mer frequency, TF over GST control); in assay [3], 1.52 fold enrichment (6-mer frequency, TF over GST control); in assay [4] it was 1.39 fold enrichment (6-mer frequency, TF over GST control); in assay [5] it was 1.52 fold enrichment (6-mer frequency, TF over GST control); in assay [6], 1.56 fold enrichment (6-mer frequency, TF over GST control). The binding signal was 1.5 fold enrichment (6-mer frequency, TF over GST control) in assay [7]; 1.45 fold enrichment (6-mer frequency, TF over GST control) in [8]; 1.38 fold enrichment (6-mer frequency, TF over GST control) in assay [9].

(Values after PMC7862700, “An all-to-all approach to the identification of sequence-specific readers for epigenetic DNA modifications on cytosine”.)
